“And” between values parts separate entries of the source, which are not always exact repeats. Equal entries are not always repeated. The campaign covered roughly 5,500 compounds. About 2,000 (36%) were called active. Not shown: some 18% with an inconclusive outcome. Rule as the data show it: active = normalized growth mostly below about 0.91 (no sharp cut-off); inconclusive = no clear call, values can overlap the other calls; inactive = mostly above about 0.92. The list shows a part of the results.
Experiment: chemical genetic growth profiling, strain panel (AID 1159580);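 also: tested at 20 µM; growth read once vehicle control cultures reached saturation at 30 °C; 1 = growth at the plate median or of vehicle wells; lower values mean less growth of the strain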
Conditions: S. cerevisiae deletion strains, growth OD

Measured: normalized growth

CCc1cccc2c3c([nH]c12)C(CC)(CC(=O)O)OCC3 (stereo not given)
inactive: locus YAL013W, strain DEP1, stronger effect = lower value 1.01 and 1.02 | locus YAL021C, strain ccr4, stronger effect = lower value 1.01 | locus YAL026C, strain drs2, stronger effect = lower value 0.983 | locus YAL030W, strain snc1, stronger effect = lower value 1 | locus YAL040C, strain CLN3, stronger effect = lower value 0.976 | locus YBL061C, strain skt5, stronger effect = lower value 0.979 | locus YBR009C, strain hhf1, stronger effect = lower value 1 | locus YBR021W, strain FUR4, stronger effect = lower value 1.01 | locus YBR023C, strain chs3, stronger effect = lower value 0.968 | locus YBR171W, strain sec66, stronger effect = lower value 0.959 | locus YBR229C, strain ROT2, stronger effect = lower value 1.01 | locus YBR231C, strain swc5, stronger effect = lower value 0.989 | locus YBR279W, strain paf1, stronger effect = lower value 0.987 | locus YCL011C, strain gbp2, stronger effect = lower value 1 | locus YCL016C, strain dcc1, stronger effect = lower value 1 | locus YCL029C, strain bik1, stronger effect = lower value 1.01 | locus YCL061C, strain MRC1 (second series), stronger effect = lower value 0.995 | locus YCL069W, strain vba3, stronger effect = lower value 0.976 | locus YCR088W, strain abp1, stronger effect = lower value 0.983 | locus YDL005C, strain med2, stronger effect = lower value 0.971 | locus YDL035C, strain GPR1, stronger effect = lower value 1 | locus YDL040C, strain nat1, stronger effect = lower value 0.976 | locus YDL074C, strain BRE1, stronger effect = lower value 1.02 | locus YDL101C, strain DUN1, stronger effect = lower value 1.02 | locus YDL134C, strain PPH21, stronger effect = lower value 1.01 | locus YDL185W, strain tfp1, stronger effect = lower value 1.01 | locus YDL192W, strain arf1, stronger effect = lower value 1.01 | locus YDR001C, strain nth1, stronger effect = lower value 0.966 | locus YDR069C, strain doa4, stronger effect = lower value 0.976 | locus YDR101C, strain arx1, stronger effect = lower value 1 | locus YDR137W, strain rgp1, stronger effect = lower value 0.964 | locus YDR150W, strain NUM1, stronger effect = lower value 1 and 0.999 | locus YDR159W, strain sac3, stronger effect = lower value 0.976 | locus YDR162C, strain NBP2, stronger effect = lower value 1.01 | locus YDR195W, strain ref2 0.896 | locus YDR297W, strain sur2, stronger effect = lower value 0.985 | locus YDR318W, strain mcm21, stronger effect = lower value 1.02 | locus YDR334W, strain swr1, stronger effect = lower value 0.951 | locus YDR335W, strain msn5, stronger effect = lower value 0.968 | locus YDR363W, strain ESC2, stronger effect = lower value 1.05 | locus YDR388W, stronger effect = lower value 1.01 | locus YDR392W, strain spt3, stronger effect = lower value 1.03 | locus YDR502C, strain sam2, stronger effect = lower value 0.986 | locus YEL003W, strain gim4, stronger effect = lower value 0.964 | locus YEL037C, strain rad23, stronger effect = lower value 0.968 | locus YEL061C, strain CIN8 (second series), stronger effect = lower value 0.965 | locus YEL061C, strain CIN8, stronger effect = lower value 1 | locus YER002W, strain NOP16, stronger effect = lower value 0.979 | locus YER015W, strain faa2, stronger effect = lower value 0.973 | locus YER016W, strain bim1, stronger effect = lower value 0.984 | locus YER110C, stronger effect = lower value 1 | locus YER111C, strain swi4, stronger effect = lower value 0.968 | locus YER155C, strain BEM2 (second series), stronger effect = lower value 0.979 | locus YER155C, strain BEM2, stronger effect = lower value 1.01 | locus YER167W, strain BCK2, stronger effect = lower value 1.01 | locus YFR010W, strain ubp6, stronger effect = lower value 0.984 | locus YGL078C, strain dbp3, stronger effect = lower value 0.99 | locus YGL086W, strain mad1, stronger effect = lower value 1.01 | locus YGL167C, strain pmr1, stronger effect = lower value 0.957 | locus YGL173C, strain kem1, stronger effect = lower value 0.993 | locus YGL227W, strain vid30, stronger effect = lower value 0.987 | locus YGL240W, strain doc1, stronger effect = lower value 0.982 | locus YGL248W, strain PDE1, stronger effect = lower value 1.01 | locus YGL253W, strain hxk2, stronger effect = lower value 0.98 | locus YGR078C, strain PAC10, stronger effect = lower value 1.02 | locus YGR135W, strain pre9, stronger effect = lower value 1 | locus YGR229C, strain SMI1, stronger effect = lower value 0.995 | locus YGR252W, strain gcn5, stronger effect = lower value 1 | locus YHR013C, strain ard1, stronger effect = lower value 0.985 | locus YHR027C, strain rpn1, stronger effect = lower value 0.997 | locus YHR030C, strain SLT2, stronger effect = lower value 1.01 and 0.971 | locus YHR079C, strain IRE1 (second series), stronger effect = lower value 1.01 | locus YHR079C, strain IRE1, stronger effect = lower value 0.965 | locus YHR094C, strain hxt1, stronger effect = lower value 1.01 | locus YHR129C, strain ARP1, stronger effect = lower value 1.01 | locus YHR142W, strain chs7, stronger effect = lower value 0.986 | locus YHR200W, strain rpn10, stronger effect = lower value 1 | locus YIL066C, strain RNR3, stronger effect = lower value 1.01 | locus YIL073C, strain SPO22, stronger effect = lower value 1.02 | locus YIL125W, strain kgd1, stronger effect = lower value 0.992 | locus YIR030C, strain dcg1, stronger effect = lower value 0.997 | locus YJL092W, strain hpr5, stronger effect = lower value 0.982 | locus YJL095W, strain BCK1 (second series), stronger effect = lower value 0.987 | locus YJL095W, strain BCK1, stronger effect = lower value 1.05 and 0.971 | locus YJL115W, strain asf1, stronger effect = lower value 0.98 | locus YJL129C, strain trk1, stronger effect = lower value 0.934 | locus YJL134W, strain LCB3, stronger effect = lower value 1.01 | locus YJL154C, strain vps35, stronger effect = lower value 0.981 | locus YJL164C, strain tpk1, stronger effect = lower value 1.01 | locus YJL166W, strain qcr8, stronger effect = lower value 0.984 | locus YJL168C, strain set2, stronger effect = lower value 1 | locus YJL187C, strain SWE1 (second series), stronger effect = lower value 1.03 | locus YJR043C, strain POL32, stronger effect = lower value 1.01 | locus YJR066W, strain TOR1, stronger effect = lower value 0.916 | locus YJR075W, strain HOC1, stronger effect = lower value 1.02
